Assay results taken from PubChem BioAssay (NCATS).
Records with an inconclusive call do not appear. A number with no mark means an inactive call. Active and inactive are the calls of the source. Calls follow the shape of the dose curve; as a rule, active = well fitted curve in the direction sought with a large enough effect; inconclusive = small, poorly fitted or top-dose-only effect, or another doubt; inactive = no such curve, though single readings can be large; an effect the other way counts as inactive or inconclusive.

test: qHTS assay to identify small molecule inhibitors of chordoma cells - UCH-1 (AID 1259355); conditions: UCH-1 chordoma viability, CellTiter-Glo, 48 h, combination; series mostly up to 46.1 µM; activity, negative = inhibition: at the top concentration; also: nearly all actives have a fitted effect of over 55% in size
In short: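 800 cells/well, overnight attach; compounds pinned at 15 concs, then auranofin/camptothecin/doxorubicin/rubitecan/topotecan combo added; 48hr 37 C, 5% CO2; CellTiter-Glo, 30min RT, luminescence.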
% is scaled to controls: 0 for no effect and ±100 for the full control effect.

SMILES	activity, negative = inhibition	Potency
C[C@]12C/C(=C/O)C(=O)C[C@@H]1CC[C@@H]1[C@@H]2CC[C@@]2(C)[C@H]1CC[C@]2(C)O	-26.8%	–
CC(=O)Nc1cc([As](=O)(O)O)ccc1O	-25.3%	–
Nc1ccncc1	1.26%	–
CCOC(=O)C1(c2ccccc2)CCN(CCC(C#N)(c2ccccc2)c2ccccc2)CC1	-24.8%	–
C=C1CC[C@@]2(O)[C@H]3Cc4ccc(O)c5c4[C@@]2(CCN3CC2CC2)[C@H]1O5	-10.4%	–
N[C@@H]1C[C@H]1c1ccccc1	-3.13%	–
CCN(CC)CCOC(=O)C(O)(c1ccccc1)c1ccccc1	16.7%	–
Clc1cccc(N2CCNCC2)c1	-7.73%	–
N[C@@H](Cc1ccc(Oc2cc(I)c(O)c(I)c2)c(I)c1)C(=O)O	9.43%	–
CC(=O)[C@H]1CC[C@H]2[C@@H]3CC[C@H]4C[C@](C)(O)CC[C@]4(C)[C@H]3CC[C@]12C	7.56%	–
Oc1ccc(Cl)cc1Cc1ccccc1	-17.8%	–
Cc1cccc(C)c1NC1=NCCCS1	-39.3%	–
COc1ccccc1N1CCNCC1	-1.36%	–
O=C(O)c1ccc2[nH]cc(CCCCN3CC=C(c4ccccc4)CC3)c2c1	0.601%	–
NCC1(CC(=O)O)CCCCC1	0.896% [at 20.6 µM]	–
c1ccc(C2CC2)c(OCC2=NCCN2)c1	-12.5%	–
CCOP(=S)(OCC)Oc1cc(C)nc(C(C)C)n1	6.23%	–
CCC1(C2=NCCN2)Cc2ccccc2O1 (stereo not given)	-6.81%	–

SMILES	activity, negative = inhibition	Potency
NP(N)(=O)NC(=O)c1ccc(F)cc1	-3.78%	–
CC(C)NCC(O)c1ccccc1Cl (stereo not given)	-11.6%	–
CN(C)CCc1ccc(O)cc1	-8.65%	–
N#CC(C#N)=Cc1ccc(O)c(O)c1	-9.22%	–
OCCOc1ccccc1	3.55%	–
CC[N+]1(C)CCCC(OC(=O)C(O)(c2ccccc2)c2ccccc2)C1 (stereo not given)	22.4%	–
CN1CCN(C(=O)O[C@H]2c3nccnc3C(=O)N2c2ccc(Cl)cn2)CC1	-1.07%	–
O=c1oc2ccccc2c(O)c1C(CC(O)c1ccc(-c2ccc(Br)cc2)cc1)c1ccccc1 (stereo not given)	-2.28%	–
O=[N+]([O-])c1cc([As](=O)(O)O)ccc1O	-9.73% [at 20.6 µM]	–
C=CCN1CC[C@]23c4c5ccc(O)c4O[C@H]2C(=O)CC[C@@]3(O)[C@H]1C5	–	inactive
CCCC1CCCCN1 (stereo not given)	5.29%	–
FC(F)(F)c1cccc(C2=CCN(CCc3ccc4ccccc4c3)CC2)c1	-11.2%	–
Cc1ccc2c(c1)C1CN(C)CCC1N2 (stereo not given)	-5.94%	–
CC1NCCOC1c1ccccc1 (stereo not given)	-6.01%	–
C#CCN(C)[C@H](C)Cc1ccccc1	-5.75%	–
COc1ccc(Cc2nccc3cc(OC)c(OC)cc23)cc1OC	2.33% [at 20.6 µM]	–
NN=C(N)N	3.36%	–

test: qHTS assay to identify small molecule inhibitors of chordoma cells - UCH-2 (AID 1259356); conditions: UCH-2 chordoma viability, CellTiter-Glo ATP luminescence, 48 h; series mostly up to 46.1 µM; activity change, negative = inhibition: at the top concentration

SMILES	activity change, negative = inhibition	Potency
C[C@]12C/C(=C/O)C(=O)C[C@@H]1CC[C@@H]1[C@@H]2CC[C@@]2(C)[C@H]1CC[C@]2(C)O	4.06%	–
CC(=O)Nc1cc([As](=O)(O)O)ccc1O	-15.7%	–
Nc1ccncc1	-12.2%	–
CCOC(=O)C1(c2ccccc2)CCN(CCC(C#N)(c2ccccc2)c2ccccc2)CC1	4.44%	–
C=C1CC[C@@]2(O)[C@H]3Cc4ccc(O)c5c4[C@@]2(CCN3CC2CC2)[C@H]1O5	-1.82%	–
N[C@@H]1C[C@H]1c1ccccc1	-22.9%	–
CCN(CC)CCOC(=O)C(O)(c1ccccc1)c1ccccc1	-1.31%	–
Clc1cccc(N2CCNCC2)c1	3.24%	–
N[C@@H](Cc1ccc(Oc2cc(I)c(O)c(I)c2)c(I)c1)C(=O)O	-2.17%	–
CC(=O)[C@H]1CC[C@H]2[C@@H]3CC[C@H]4C[C@](C)(O)CC[C@]4(C)[C@H]3CC[C@]12C	0.0028%	–
Oc1ccc(Cl)cc1Cc1ccccc1	1.66%	–
Cc1cccc(C)c1NC1=NCCCS1	2.42%	–
COc1ccccc1N1CCNCC1	6.51%	–
O=C(O)c1ccc2[nH]cc(CCCCN3CC=C(c4ccccc4)CC3)c2c1	-0.332%	–
NCC1(CC(=O)O)CCCCC1	10.9% [at 20.6 µM]	–
c1ccc(C2CC2)c(OCC2=NCCN2)c1	-15.6%	–
CCOP(=S)(OCC)Oc1cc(C)nc(C(C)C)n1	-2.24%	–
CCC1(C2=NCCN2)Cc2ccccc2O1 (stereo not given)	-1.86%	–

SMILES	activity change, negative = inhibition	Potency
NP(N)(=O)NC(=O)c1ccc(F)cc1	-10.3%	–
CC(C)NCC(O)c1ccccc1Cl (stereo not given)	8.51%	–
CN(C)CCc1ccc(O)cc1	10.3%	–
N#CC(C#N)=Cc1ccc(O)c(O)c1	8.9%	–
OCCOc1ccccc1	3.51%	–
CC[N+]1(C)CCCC(OC(=O)C(O)(c2ccccc2)c2ccccc2)C1 (stereo not given)	-22%	–
CN1CCN(C(=O)O[C@H]2c3nccnc3C(=O)N2c2ccc(Cl)cn2)CC1	0.983%	–
O=c1oc2ccccc2c(O)c1C(CC(O)c1ccc(-c2ccc(Br)cc2)cc1)c1ccccc1 (stereo not given)	-3.26%	–
O=[N+]([O-])c1cc([As](=O)(O)O)ccc1O	2.57% [at 20.6 µM]	–
C=CCN1CC[C@]23c4c5ccc(O)c4O[C@H]2C(=O)CC[C@@]3(O)[C@H]1C5	–	inactive
CCCC1CCCCN1 (stereo not given)	0.457%	–
FC(F)(F)c1cccc(C2=CCN(CCc3ccc4ccccc4c3)CC2)c1	5.86%	–
Cc1ccc2c(c1)C1CN(C)CCC1N2 (stereo not given)	-1.69%	–
CC1NCCOC1c1ccccc1 (stereo not given)	-0.762%	–
C#CCN(C)[C@H](C)Cc1ccccc1	1.26%	–
COc1ccc(Cc2nccc3cc(OC)c(OC)cc23)cc1OC	-3.77% [at 20.6 µM]	–
NN=C(N)N	7.24%	–
